# From PubChem BioAssay AID624404 (Broad Institute, 2012)
# Hit rate of the full screen: of about 1,800 compounds, about 710 (39%) were called active. Inconclusive results (about 28%) are left out.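 Rule for the calls: active = luciferase signal rise whose fitted curve crosses a set activity limit at or below the top valid tested dose; inconclusive = flat fit with 30 to 70% rise, or poor fit; inactive = signal falling, flat within 30%, or crossing above top dose.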 A selection follows. Potency and affinity values are given separately.
# Experiment: luciferase activators in glycosylation-insensitive reporter cells, dose response, counter-screen for N-linked glycosylation inhibitor project, D54 LucT cells, luminescence, cherry pick (AID 624404);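 note: 0% = median neutral control signal and 100% = twice that signal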
# Settings: D54 LucT luciferase reporter counterscreen, 24 h; series mostly up to 19.5 µM; activity increase (luciferase signal): at the top concentration
row,Compound,activity increase (luciferase signal)
1,O=C(CNC(=O)N1CC(=O)Nc2ccccc21)NCCCc1ccccc1,37.6% (inactive)
2,CC(C)c1ccc(NC(=O)[C@@H](NC(=O)N2CC(=O)Nc3ccccc32)C(C)C)cc1,49.1% (inactive)
3,Cn1ncc2c(O/N=C(\N)c3ccc(C(F)(F)F)cc3)ncnc21,9.8% (inactive)
4,CC(/C=N/NC(=O)c1cc(-c2ccc(C)s2)[nH]n1)=C\c1ccccc1,57% (inactive)
5,CN(C)CCCN1C(=O)c2cccc3cccc(c23)C1=O,66.1% (inactive)
6,Cc1cc(NC(=O)COC(=O)c2ccc(S(=O)(=O)N3CCCc4ccccc43)cc2)no1,-2.94% [at 5 µM] (inactive)
7,CCOc1ccccc1C1CC(=O)Nc2cc3c(cc21)OCCO3 (configuration not stated),-7.85% (inactive)
8,CCOC(=O)Cc1csc(/N=C/c2c(O)n(-c3ccc(C)c(C)c3)c(=O)c3ccccc23)n1,48.7% (inactive)
9,Cc1cc(O)c(NC(=O)c2cc([N+](=O)[O-])ccc2Cl)cc1C,5.97% (inactive)
10,CC(=O)Nc1sc(C)c(C)c1C(=O)OCC(=O)N(CC(C)C)c1c(N)n(Cc2ccccc2)c(=O)[nH]c1=O,-15.8% (inactive)
11,CC(=O)Nc1sc(C)c(C)c1C(=O)OCC(=O)Nc1cccc(C)c1,35.9% (inactive)
12,O=C1c2cccc3cccc(c23)C(=O)N1CC1CCN(CC(O)COCc2ccc3c(c2)OCO3)CC1 (configuration not stated),-18.8% (inactive)
13,CN(C)c1ccc(C(C[N+](=O)[O-])c2c(N)n(C)c(=O)n(C)c2=O)c(F)c1C#N (configuration not stated),-29.9% (inactive)
14,Cc1ccc(-c2cnc(C3CC3)o2)cc1S(=O)(=O)Nc1ccccc1,28.3% (inactive)
15,COc1ccc(Oc2ccc(/C=C/C(=O)c3cccc(OC)c3)cc2[N+](=O)[O-])cc1,-28.9% (inactive)
16,CCNc1ccc(Br)cc(C(=O)/C=C/c2ccc(Cl)cc2)c1=O,-4.89% (inactive)
17,Cc1[nH]nc2c1C(c1cccc(O)c1)C1=C(CC(C)(C)CC1=O)N2 (configuration not stated),-7.35% (inactive)
18,O=C(NCCc1ccc(F)cc1)c1coc(=O)c(Br)c1,14.3% (inactive)
19,COc1ccc(CCn2c(=N)c(C(=O)NCc3ccco3)cc3c(=O)n4ccccc4nc32)cc1OC,-3.36% (inactive)
20,Cc1cc(NC(=O)CSc2nc(-c3ccco3)cc(C(F)(F)F)n2)no1,26.8% (inactive)
21,Cc1cccc2[nH]c3c(N4CCC5(CC4)OCCO5)ncnc3c12,17% (inactive)
22,COc1ccc(CNC(=O)C2Cc3c(-c4ccc5c(c4)OCO5)ccnc3O2)cc1OC (configuration not stated),41.1% (inactive)
23,COC(=O)c1cc(=O)n(Cc2ccc3c(c2)OCO3)c(=Nc2ccc(F)c(Cl)c2)s1,-55.3% (inactive)
24,COc1cccc2nc3c(C(=O)NCCN(C)C)cccc3cc12,-3.74% (inactive)
25,COc1ccc(-c2nc3c(C(=O)NCCN(C)C)cccc3c3ccccc23)cc1,22.2% (inactive)
26,CCN(c1ccccc1)S(=O)(=O)c1ccc(C(=O)NC2CCN(Cc3ccccc3)CC2)cc1,-0.543% (inactive)

row,Compound,activity increase (luciferase signal)
1,Nc1nc(=S)c2ncn(C3OC(CO)C(O)C3O)c2[nH]1 (configuration not stated),23.6% (inactive)
2,COC(=O)Nc1ccc(S(=O)(=O)N2CCCc3ccccc32)cc1,-15.6% (inactive)
3,O=C1CCCN1c1ccc(S(=O)(=O)Nc2ccc3c(c2)OCCO3)cc1,35.6% (inactive)
4,COC(=O)c1ccc(S(=O)(=O)N2CCc3ccccc32)cc1,47.4% (inactive)
5,Cc1nc([N+](=O)[O-])c(Sc2nc3ccccc3[nH]2)n1Cc1ccccc1,19.7% (inactive)
6,COc1ccc(OC)c(NS(=O)(=O)c2ccc(SC)cc2)c1,16.3% (inactive)
7,O=C1/C(=C/c2ccccc2)CCc2ccc(Cl)nc21,29.5% (inactive)
8,c1cc2c3c(cccc3c1)C(N1CCCCC1)=N2,-6.38% (inactive)
9,Nc1c(N(CCC2=CCCCC2)C(=O)COc2ccc(F)cc2Cl)c(=O)[nH]c(=O)n1Cc1ccccc1,-73.5% (inactive)
10,COc1ccc(-c2cc(C(F)F)n3ncc(C(=O)N4CCc5ccccc54)c3n2)cc1,-4.74% (inactive)
11,O=c1cc(-c2ccccc2)[nH]n1-c1nc2ccccc2[nH]1,-17.5% (inactive)
12,CCCCCc1ccc(OCCC[n+]2ccccc2)c(CCCCC)c1,-63.6% (inactive)
13,Cc1cnc(C(=O)OCC(=O)NC2CCCCCCC2)cn1,49.4% (inactive)
14,NC(=O)[C@H]1CC2(CC(c3cccc(NC(=O)COc4ccc(Cl)cc4)c3)=NO2)CN1C(=O)C(c1ccccc1)c1ccccc1 (some centres not stated),-31.4% (inactive)
15,O=C(N/N=C\c1cccnc1)c1cc(-c2ccccc2)nc2c(Cl)cccc12,-40.5% (inactive)
16,COc1ccc(NC(=O)c2nc(C)c(C3(C)CC(c4ccccc4)=NO3)s2)cc1 (configuration not stated),21.9% (inactive)
17,CCOC(=O)c1c(C)nc2sc3c(=O)n(-c4ccc(C)cc4)cnc3c2c1-c1ccc(OC)cc1,1.25% (inactive)
18,CCOC(=O)C1=C(Cc2ccc(F)cc2)C(=O)c2ccccc2C1=O,39% (inactive)
19,COC(=O)c1ccccc1NC(=O)Cn1nnc(-c2ccc(OC)cc2)n1,41% (inactive)
20,COc1ccc(Cn2c(=O)cc(N)n(-c3ccccc3C)c2=O)cc1,45.7% [at 5 µM] (inactive)
21,CCOc1ccc(OCC(=O)N(CCC2=CCCCC2)c2c(N)n(Cc3ccccc3)c(=O)[nH]c2=O)cc1,-36.8% (inactive)
22,CC(C)CN(C(=O)COC(=O)CCSc1ccc(Cl)cc1)c1c(N)n(Cc2ccccc2)c(=O)[nH]c1=O,0.545% (inactive)
23,COc1ccc(-c2cc(-c3ccccc3)c(C#N)c(S(C)=O)n2)cc1 (configuration not stated),-12.6% (inactive)
24,Cc1cc(Br)cc2c(C(=O)Nc3c(C)n(C)n(-c4ccccc4)c3=O)cc(-c3cccs3)nc12,22.6% [at 5 µM] (inactive)
25,CN1CCN(CC(=O)Nc2cc(N(C)C)nc3ccccc23)CC1,15.8% (inactive)
26,CCCn1c(CN2CCN(C(=O)OCC)CC2)nc2cc(NC(=O)CC)ccc21,23% (inactive)

row,Compound,activity increase (luciferase signal)
1,CC(C)(C)NCC(O)CON=C1c2ccccc2-c2ccccc21 (configuration not stated),-11.5% (inactive)
2,Cc1ccccc1OCCOC(=O)c1c(-c2ccccc2)noc1C,5.79% (inactive)
3,Cc1ccc(-c2cc(C(F)F)n3ncc(C(=O)N4CCc5ccccc54)c3n2)cc1,-8.28% (inactive)
4,CC(C)Oc1ccccc1C1CC(=O)Nc2cc3c(cc21)OCO3 (configuration not stated),13% (inactive)
5,CCOc1cccc2sc(Nc3nc4ccc(NC(C)=O)cc4s3)nc12,-31.6% (inactive)
6,Cc1cc(C)c2c(N)c3ccccc3nc2n1,3.64% (inactive)
7,CCc1ccc2nc3nc(C)cc(C)c3c(N)c2c1,-2.78% (inactive)
8,COC(=O)C1=C(C(=O)OC)[C@@H]2N(Cc3ccccc3)c3ccccc3[C@@]23C[C@@H](C(=O)OC)N(C(=O)c2cc(C)oc2C)C3=N1,2.73% (inactive)
9,C=CCN1c2ccccc2[C@]23C[C@@H](C(=O)OC)N(C(=O)c4ccc(Br)cc4)C2=NC(C(=O)OC)=C(C(=O)OC)[C@H]13,-7.77% (inactive)
10,CCCOC(=O)c1[nH]c2c(c1C)C(=O)CC(c1cccs1)C2 (configuration not stated),-7.69% (inactive)
11,COc1cc(/C=C2/C(=O)N(C)C(=S)N2C)ccc1OCc1cccc(F)c1,-47.8% (inactive)
12,COc1ccc(/C=C2\SC(=S)N(CCC(=O)NC3CCCC3)C2=O)cc1OC,-13.3% (inactive)
13,COc1cc2c3c(cccc3c1)C(=O)N(CCN1CCCC1)C2=O,0.522% (inactive)
14,Cc1ccc(C)c(N2CCN(S(=O)(=O)c3ccc(-c4ccc(=O)[nH]n4)o3)CC2)c1,13.6% (inactive)
15,CC1(C(=O)NCc2cccs2)Cc2c(-c3ccc(C(N)=O)cc3)ccnc2O1 (configuration not stated),13.2% (inactive)
16,CC(=O)Nc1cccc(-c2ccnc3c2CC(C(=O)NCc2ccc(F)c(F)c2)O3)c1 (configuration not stated),4.2% (inactive)
17,CC(=O)c1cccc(-c2ccnc3c2CC(C(=O)NCc2cccs2)O3)c1 (configuration not stated),31.3% (inactive)
18,Cc1ccc(CNC(=O)Cc2ccc(-n3c(=O)[nH]c4ccsc4c3=O)cc2)cc1,-2.38% (inactive)
19,COc1cc(C2CC(=O)Nc3cc(C)c(C)cc32)cc(OC)c1OC (configuration not stated),37.1% (inactive)
20,CN1CCN(C(c2ccc(Br)cc2)c2cc(Cl)c3cccnc3c2O)CC1 (configuration not stated),97.6% (inactive)
21,COc1ccc2noc3c2c1C(=O)c1ccccc1-3,29.6% (inactive)
22,CCN(CC)CCCNc1ccc2ncn3c4ccc(O)cc4c(=O)c1c23,-16.4% (inactive)
23,COc1ccc2sc3cccc(NCCN(C)C)c3c(=O)c2c1,102% (inactive)
24,COc1cc(C)c2sc3ccccc3c(=O)c2c1NCCN(C)C,-86.3% (inactive)
25,CN(C)CCNc1ccc2nnn3c4ccc(O)cc4c(=O)c1c23,-11.4% (inactive)
26,COc1ccc(-n2c(C)cc(C(=O)CCl)c2C)cc1,-1.73% (inactive)

row,Compound,activity increase (luciferase signal)
1,c1ccc2sc(Sc3ncnc4sccc34)nc2c1,2.04% (inactive)
2,COc1ccc2c(C)nc(Nc3nc(-c4ccccc4)cc(=O)[nH]3)nc2c1,-0.912% [at 5 µM] (inactive)
3,O=C(NCc1cccs1)C1CC(c2ccc(Cl)c(Cl)c2)=NO1 (configuration not stated),27.1% (inactive)
4,COc1ccc(C2=NOC(C(=O)NCc3ccco3)C2)cc1OC (configuration not stated),31.1% (inactive)
5,COc1cc(OC)c(C2=NOC(C(=O)NCc3cccs3)C2)cc1Cl (configuration not stated),35.5% (inactive)
6,CC(=O)c1cccc(NC(=O)CSc2ncc(C(=O)Nc3ccccc3)c(=O)n2C)c1,-6.67% (inactive)
7,CCn1cc2nc(SCC(=O)Nc3ccc(OC)cc3OC)n(Cc3ccc(OC)cc3)c(=O)c2n1,-4.92% (inactive)
8,Cn1c(SCC(=O)c2ccccc2)ncc(C(=O)Nc2ccc(F)cc2)c1=O,99.3% (inactive)
9,COc1ccc(CN(C)c2ncnc3sccc23)c(OC)c1OC,7.71% (inactive)
10,O=C(N/N=C/c1cccnc1)c1cc(-c2ccc(Br)cc2)nc2ccccc12,24.2% (inactive)
11,Cc1ccc(/C=N/NC(=O)c2c(C)nc3ccc(Br)cn23)cc1,37.3% (inactive)
12,NC(N)=N/N=C/c1ccc2cccc(OCc3ccccc3)c2n1,20.1% (inactive)
13,Cc1ccc(/C=N/NC(=O)CCn2nc(C)cc2C)c(C)c1,21.3% (inactive)
14,Brc1ccc(CSc2ccc3nnc(-c4cccnc4)n3n2)cc1,-12.3% (inactive)
15,Cc1ccccc1OCCc1c(C)[nH]c(=S)[nH]c1=O,24.5% (inactive)
16,CCN1Cc2c(/C=C/c3ccccc3)nc3ccc(OC)cc3c2N(c2cccc(Cl)c2)C1,-74.9% (inactive)
17,COc1cc2nc(NC(=O)c3ccccc3)sc(=O)c2cc1OC,-3.32% (inactive)
18,O=C(Nc1nc2ccccc2c(=O)s1)c1ccco1,5.88% (inactive)
19,Cc1ccc(C(=O)NC(=C(Cl)Cl)S(=O)(=O)c2ccc(C)cc2)cc1,36% (inactive)
20,CC(=O)N(C1=C(Cl)C(=O)c2ccccc2C1=O)C1CCCCC1,-63.8% (inactive)
21,COc1ccccc1OCC(=O)NNC(=O)c1ccoc1C,17.5% (inactive)
22,COc1cc2cc(C(c3nnnn3C(C)(C)C)N3CCc4ccccc4C3)c(=O)[nH]c2cc1OC (configuration not stated),-3.46% (inactive)
23,CC(=O)c1ccc(Oc2cc(C)nc(-n3nc(C)cc3C)n2)cc1,-4.49% (inactive)
24,Cc1cc(Nc2cc(Cl)cc(Cl)c2)nc(N)n1,13.1% (inactive)
